# Records with an inconclusive call do not appear. Calls of active or inactive are those of the source. Rule for the calls: active = hit-call score of the fitted dose curve at least 0.9, where 1 is the maximum; inconclusive = response in the unintended direction; inactive = score below 0.9.
# Biological target: Glucocorticoid receptor (Homo sapiens) (UniProt P04150)
# Test: ATG_hGR_EcoTox2: Attagene TRANS-FACTORIAL EcoTox-2 HepG2 Assay for human Glucocorticoid Receptor (GR)
# Method: ATG_EcoTox2 is a cell-based, multiplexed assay created by modifying the existing Attagene TRANS-FACTORIAL system to include a panel of nuclear receptors from some or all the following species: human (Homo sapiens), african clawed frog (Xenopus laevis), rainbow trout (Oncorhynchus mykiss), japanese medaka (Oryzias latipes), and zebrafish (Danio rerio). The ECOTOX2-FACTORIAL format uses HepG2, a human liver cell line, with measurements taken at 24 hours after chemical dosing in a 24-well plate. ATG_hGR_EcoTox2 is one of 29 assay components calculated in the ATG_EcoTox2 assay. It is designed to make measurements of mRNA induction, a form of inducible reporter, as detected with fluorescence intensity signals by Reverse transcription polymerase chain reaction (RT-PCR) and Capillary electrophoresis technology.The assay endpoint ATG_hGR_EcoTox2 was analyzed in the positive analysis fitting direction relative to DMSO as the negative control and baseline of activity. Using a type of inducible reporter, measures of mRNA for gain-of-signal activity can be used to understand the reporter gene at the transcription factor-level as they relate to the gene for glucocorticoid receptor. Furthermore, this assay endpoint can be referred to as a primary readout, because this assay has produced multiple assay endpoints where this one serves a reporter gene function. To generalize the intended target to other relatable targets, this assay endpoint is annotated to the nuclear receptor intended target family, where the subfamily is steroidal.
# Human liver HepG2 cells are transiently transfected with multiple reporter transcription units (MRTUs) in 6-well plates using FuGene 6 reagent (Roche; 3 ml FuGene/1 mg DNA). The MRTU constructs are regulated by a cis-regulating element (promoter). Each RTU expresses a GAL4-UAS that regulates the transcription of a nearby target reporter gene sequence. A major difference between the CIS and TRANS system is that in CIS activities of endogenous TFs are measured, whereas the TRANS assay evaluates changes in activities of exogenous, chimeric NR-Gal4 proteins. […] At the end of 24 hour incubation, total RNA was isolated using TriZol reagent (Invitrogen). The isolated RNA is then reverse-transcribed using oligo(dT) primer and Mo-MLV reverse transcriptase (Invitrogen) with DNAse I (Ambion) treatment for 30 min. The one-tenth of the produced cDNA was amplified by PCR using Taq DNA polymerase (Invitrogen) and two reporter sequence-specific primers. […] The fragments were purified using Qiaquick PCR columns (Qiagen), analyzed on an ABI 3130xL genetic analyzer (Applied Biosystems) with peak positions identified by using a set of X-rhodamine (ROX)-labeled MapMarker1000 molecular weight standards (BioVentures). […]
# Glucocorticoid receptor (Homo sapiens), sequence (P04150 whole entry, looked up): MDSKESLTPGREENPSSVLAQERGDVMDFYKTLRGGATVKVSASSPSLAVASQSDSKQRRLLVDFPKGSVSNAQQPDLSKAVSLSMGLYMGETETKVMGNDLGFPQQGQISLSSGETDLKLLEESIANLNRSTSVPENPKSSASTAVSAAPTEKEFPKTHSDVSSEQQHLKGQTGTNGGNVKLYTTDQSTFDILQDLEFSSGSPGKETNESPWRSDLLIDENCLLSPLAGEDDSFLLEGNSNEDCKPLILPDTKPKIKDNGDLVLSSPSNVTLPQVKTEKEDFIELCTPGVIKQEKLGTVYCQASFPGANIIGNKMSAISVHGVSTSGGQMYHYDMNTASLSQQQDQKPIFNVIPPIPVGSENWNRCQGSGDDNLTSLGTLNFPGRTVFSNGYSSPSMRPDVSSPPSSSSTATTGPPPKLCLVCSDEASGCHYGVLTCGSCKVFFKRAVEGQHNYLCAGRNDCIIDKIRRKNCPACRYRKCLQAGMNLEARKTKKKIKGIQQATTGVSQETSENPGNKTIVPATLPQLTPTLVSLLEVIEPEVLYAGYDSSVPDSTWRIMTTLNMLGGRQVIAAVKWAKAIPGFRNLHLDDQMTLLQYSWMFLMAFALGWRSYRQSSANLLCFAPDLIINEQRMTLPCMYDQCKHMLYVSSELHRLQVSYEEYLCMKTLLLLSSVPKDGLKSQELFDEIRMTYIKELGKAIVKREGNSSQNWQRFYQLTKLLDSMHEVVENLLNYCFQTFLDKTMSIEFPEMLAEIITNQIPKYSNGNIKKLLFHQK
Compound,outcome,AC50
O=P(Oc1ccccc1)(Oc1ccccc1)Oc1ccccc1,inactive,–
CC(C)(Oc1ccc(Cl)cc1)C(=O)O,inactive,–
CC(c1cc2ccccc2s1)N(O)C(N)=O (centres undefined),–,50 µM (active)
CCCCOCN(C(=O)CCl)c1c(CC)cccc1CC,inactive,–
